Potency data for five compounds are collected here from PubChem BioAssay AID916 (National Center for Advancing Translational Sciences (NCATS), 2007).

Structures are written as SMILES. Records with an inconclusive call do not appear. Calls of active or inactive are those of the source. The call rests on the fitted dose curve; in most records, active means well fitted activation curve with a large enough effect in the signal ratio, with a control signal flat (not every such curve was filed as active); inconclusive means small, poorly fitted or top-dose-only effect, or a change in a side signal; inactive means flat fitted curve, though single readings scatter; the % refers to the signal ratio.

A short description of this experiment: Confirmation Concentration-Response Assay for Cell signaling CRE-BLA (Fsk stim). The note with it: CHO CRE-bla reporter (cAMP response element driving beta-lactamase), NKH477 EC10 stim, FRET ratio; series mostly up to 38.3 µM. An excerpt:
NIH Molecular Libraries Screening Centers Network [MLSCN] NIH Chemical Genomics Center [NCGC] MLSCN Grant: 1X01MH079867-01 Assay Provider: Marshall W. Nirenberg, U.S. National Heart, Lung and Blood Institute CRE beta-lactamase Assay Overview Memories persist for different lengths of time, from seconds or minutes to a lifetime. There are two kinds of memory: short-term memory (STM) and long-term memory (LTM). STM lasts for minutes to hours, which maybe mediated by modifications of molecules involved in synaptic functions. LTM lasts for days or longer, and may be due to the formation of new synapses or restructuring of existing synapses. LTM, but not STM, requires gene transcription and synthesis of proteins. CREB (cyclic-AMP Responsive Element Binding Protein) is one of the candidates plays an important role for enhancement of some types of LTM. CREB, a family of transcription factors, regulates the transcription of genes containing cAMP Responsive Elements (CRE). CRE is a nucleotide sequence often found in the promoter regions of genes that are binding sites for CREB. Using a beta-lactamase reporter-gene under control of cAMP responsive element, a cell-based assay [CellSensor(TM) CRE-bla CHO developed by Invitrogen Corp.] was used to measure forskolin-induced signaling. The selected compounds were measured for their ability to modulate positively the action of EC10 NKH 477, a water soluble forskolin, on reporter gene activity. Compounds were screened in a titration series in 1536-well format. Positive modulators were identified based on the AC50 values derived from the screening data.
NCGC Assay Protocol Summary 2000 cells/5uL in Opti-MEM medium containing 0.5% dialyzed FBS, 0.1 mM NEAA, 1 mM sodium pyruvate and 10 mM HEPES was dispensed into 1536-well plates and cells were cultured at 37 degrees Celsius overnight. Next day 23 nL of compounds or DMSO were delivered to each well using a pin tool, and 1uL of EC10 level of NKH 477, or EC100 level of IBMX, a PDE inhibitor, in the present of NKH 477, or assay medium was added. And then the plates were incubated at 37 degrees Celsius for 3 hours. 1 uL of CCF4-dye mixture was added to each well. After incubated at room temperature for 2 hours the plates were measured on an EnVision plate reader at Excitation 405nm, Emission1=460nm and Emission 2=530nm. The %Activity was determined from the ratio of 460nm/530nm. Keywords: NIH Roadmap, MLSCN, MLSMR, qHTS, NCGC, CRE, beta-lactamase reporter-gene assay.
With `CC[C@]1(O)C[C@@H]2CN(CCc3c([nH]c4ccccc34)[C@](C(=O)OC)(c3cc4c(cc3OC)N(C=O)[C@H]3[C@@](O)(C(=O)OC)[C@H](C(=O)OC)[C@@]5(CC)C=CCN6CC[C@]43[C@H]65)C2)C1`, the Potency is 0.501 µM (active).
For the compound `Cc1ccc(Nc2c3c(nc4ncnn24)CCC3)cc1`, the Potency entry is “inactive”.
The same measure for `CCOc1ccc(C2c3c(oc4ccccc4c3=O)C(=O)N2c2ccc(C)cn2)cc1OC` (stereo not given): 15.8 µM (active).
The entry for `Cc1cc(C)nc(N2CCN(c3nc(C)nc4c3oc3ccccc34)CC2)n1` is “inactive”; for `CSc1nc2ccc(Nc3nc(N4CCOCC4)nc(N4CCOCC4)n3)cc2s1` it is 12.6 µM (active).
